Bioassay records: PubChem BioAssay, National Center for Advancing Translational Sciences (NCATS)
Shiga inhibitor: Shiga toxin inhibition. inhibition, % at 38.7 µM. Vero cells, Shiga toxin protein synthesis inhibition reporter. actives 9.2% (n = 290,000); in the data active = inhibition mostly above about 28%, no sharp cut-off; inactive = mostly below about 43%
Cycloheximide cs: counter-screen hit for Shiga toxin inhibitors, cycloheximide; cell reporter, cycloheximide protein synthesis inhibition counterscreen; max response, %; actives 12% (n = 300,000); in the data active = max response mostly above about 13%, no sharp cut-off; inactive = mostly below about 14%; note: read at 38.3 µM for the half of the compounds with a filed dose
Pf growth 48h: P. falciparum growth inhibition at 48 hours (one generation). Potency, µM (titrated, usually from 28.7 µM), most hits filed as inhibitors. P. falciparum luciferase growth in erythrocytes, 48 h. actives 5.9% (n = 310,000)
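Firefly luciferase activity from engineered P. falciparum reports growth; inhibitors lower the luminescent signal. Cultures contained 2% hematocrit erythrocytes at 0.1% final parasitemia.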
Pf growth 96h: P. falciparum growth inhibition at 96 hour, primary screen for plastid delayed-death inhibitors. P. falciparum luciferase reporter growth, 96 h. Potency, µM (series often up to 28.7 µM), most hits filed as inhibitors. actives 6.9% (n = 320,000). AID 504834
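Delayed-death screen, second-generation endpoint: infected erythrocytes, 2% hematocrit, 0.05% parasitemia final; 96 hours at 37 C, 5% CO2; luciferase detection reagent; luminescence decrease equals reduced growth.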
HCMV antiviral: inhibitors of human cytomegalovirus; HFF cells, HCMV-luciferase reporter, 72 h; active compounds read low; actives 4.5% (n = 410,000); activity change, negative = inhibition, % at 57.5 µM; AID 1259415; in the data active = activity change below about -60%; inconclusive = no clear call, values can overlap the other calls; inactive = above about -39%
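After 16 h attachment at 37C, HFF cells received test compound and HCMV-luciferase (1 PFU/cell); reporter luminescence read 72 h later, data normalized against buffer-only and known inhibitor Salinomycin.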
Of the large screens only hits and unclear results are named; the others gave an inactive call. The list is not random: actives were taken first. Their share in the collection is about 20%. Unless noted, calls come from the whole dose curve; as a rule, active = well fitted inhibition curve with a large enough effect; inconclusive = small, poorly fitted or top-dose-only effect, or another doubt; inactive = no such curve, though single readings can be large or run the other way.

Cn1nc(C(=O)NCc2ccccc2CN2CCCC2)c2ccccc2c1=O	Pf growth 48h inconclusive, Pf growth 96h 14.7µM (no result: Shiga inhibitor, Cycloheximide cs)
Cc1nc2nc(SCC(=O)NCCc3ccc(Cl)cc3)nn2c(C)c1Cc1c(F)cccc1Cl	none (no result: Shiga inhibitor, Cycloheximide cs, Pf growth 48h, Pf growth 96h)
CC(=O)c1cccc(NC(=O)C(=O)Nc2cccc3ccccc23)c1	Shiga inhibitor 32, Cycloheximide cs 22, Pf growth 96h inconclusive, HCMV antiviral -60
CSc1nnc(-c2ccc([N+](=O)[O-])cc2)o1	none
CC(=O)c1cccc(NC(=O)C(Cc2ccccc2)NS(=O)(=O)c2ccc(Br)s2)c1 (centres undefined)	none (no result: Shiga inhibitor, Cycloheximide cs, Pf growth 48h, Pf growth 96h)
Cc1ccc(C(=O)Nc2cccc(C(=O)N/N=C/c3ccc(O)cc3)c2)cc1	Cycloheximide cs 28.1, Pf growth 96h inconclusive
Cc1ccc(C)c(N(CC(=O)NC2CCCC2)S(=O)(=O)c2ccccc2)c1	Pf growth 96h 13.1µM
O=C(Nc1ccc(NS(=O)(=O)c2ccccc2)cc1)c1ccc(Cl)cc1	none
O=C(NCCCC(=O)N1CCCCC1)c1ccc(Cl)cc1	none
CNc1nc2cnc(-c3cc(OC)c(OC)c(OC)c3)cc2n1Cc1ccccc1	none (no result: Shiga inhibitor, Cycloheximide cs, Pf growth 48h, Pf growth 96h)
CC1=Nc2cc(C(=O)NCc3ccccc3Cl)ccc2Sc2c(C)ccc(C)c21	HCMV antiviral -90.4 (no result: Shiga inhibitor, Cycloheximide cs, Pf growth 48h, Pf growth 96h)
CCOc1ccc(NS(=O)(=O)c2cccc(C(=O)N(C)Cc3ccco3)c2)cc1	Pf growth 48h inconclusive (no result: Shiga inhibitor, Cycloheximide cs)
CC(c1nc2ccccc2c(=O)[nH]1)N(C)c1ccc2ccccc2c1 (centres undefined)	Pf growth 48h 6.57µM, Pf growth 96h 14.7µM
O=C(Cc1c(F)cccc1Cl)Nc1nc2ccccc2s1	Shiga inhibitor 113.0, Cycloheximide cs 38.3
O=C(NCc1ccco1)c1ccc(N2CCCCC2)c([N+](=O)[O-])c1	Shiga inhibitor 41, Cycloheximide cs 20, Pf growth 48h 8.3µM, Pf growth 96h 6.6µM
O=C(NC1CCCCC1)c1ccc(Cn2cc(Cl)cn2)cc1	none (no result: Pf growth 48h, Pf growth 96h)
c1ccc2[nH]c(NCc3ccc4c(c3)OCO4)nc2c1	Shiga inhibitor 63, Cycloheximide cs 34
CCN(CC(=O)Nc1cccc(F)c1)CC(=O)Nc1ccc2c(c1)OCCO2	none (no result: Shiga inhibitor, Cycloheximide cs, Pf growth 48h, Pf growth 96h)
N#CCSc1nc(-c2ccccc2)cs1	Shiga inhibitor 49.8, Cycloheximide cs 29.6, HCMV antiviral -62.6 (no result: Pf growth 96h)
C[C@@H]1Cn2cnc(C(=O)N[C@@H](C)c3ccccc3)c2C(=O)N1	none (no result: Shiga inhibitor, Cycloheximide cs, Pf growth 48h, Pf growth 96h)
COc1cc(-c2nc(-c3cccc(C(F)(F)F)c3)no2)cc(OC)c1OC	Pf growth 48h inconclusive, Pf growth 96h 11.7µM
CC(Cc1ccccn1)NC(=O)CCc1nnc(C2CCCCC2)o1 (centres undefined)	Cycloheximide cs 11, Pf growth 96h 13µM
Clc1ccccc1CSc1cc2c(nn1)-c1ccccc1CC2	Shiga inhibitor 165.2, Cycloheximide cs 42.2
N#CCC(=O)Nc1ccc(C(=O)Nc2cccnc2)cc1	Pf growth 48h inconclusive
O=S(=O)(Nc1ccc(Cl)cn1)c1ccc2c(c1)OCCO2	none (no result: Shiga inhibitor, Cycloheximide cs)
CCOC(=O)c1ccc(N2C(=O)c3[nH]nc(-c4ccc(C)cc4)c3C2c2cccc(F)c2)cc1 (centres undefined)	HCMV antiviral -99 (no result: Shiga inhibitor, Cycloheximide cs, Pf growth 48h, Pf growth 96h)
COc1ccc(CCNC(=O)CS(=O)(=O)Cc2nc(-c3cccc(Cl)c3)oc2C)cc1OC	none (no result: Shiga inhibitor, Cycloheximide cs, Pf growth 48h, Pf growth 96h)
Cc1ccc(S(=O)(=O)N2C[C@@H]3CCCC[C@@H]3[C@@H](C)[C@H]2c2cn(Cc3ccccc3)c3ccccc23)cc1	HCMV antiviral -97 (no result: Shiga inhibitor, Cycloheximide cs, Pf growth 48h, Pf growth 96h)
CCOC(=O)c1ccccc1NC(=O)C1CC(=O)N(C(C)(C)C)C1 (centres undefined)	none (no result: Shiga inhibitor)
CCOC(=O)c1c(NC(=O)C(=O)N/N=C/c2ccccc2OC)sc2c1CCCCC2	none
O=C(CSc1nnnn1-c1ccc(O)cc1)c1cc2ccccc2o1	Pf growth 48h inconclusive, Pf growth 96h inconclusive
CC(C)CC(=O)Nc1cccc(-c2cn3ccsc3n2)c1	Shiga inhibitor 36.4, Cycloheximide cs 31.6
Cc1ccccc1NC(=O)CC1SCCNC1=O (centres undefined)	none
Cc1nnc(SCc2cccc(CSc3nnc(C)s3)c2)s1	none (no result: Pf growth 96h)
CCOc1ccc(Br)cc1C1C(C(=O)Nc2ccccc2OC)=C(C)Nc2nnnn21 (centres undefined)	none (no result: Shiga inhibitor, Cycloheximide cs, Pf growth 48h, Pf growth 96h)
COC(=O)c1ccc(NC(=O)c2ccc3nc(C)sc3c2)cc1	Cycloheximide cs 77 (no result: Shiga inhibitor)
Cc1cccc(OCC(=O)Nc2ncn[nH]2)c1C	Cycloheximide cs 11.3
Cc1ccc(-n2c([O-])nc(-[n+]3ccccc3)c2C=O)cc1	HCMV antiviral -72
COc1ccc(-c2csc(CCn3nc(C)cc3C)n2)cc1OC	none
C=C(C)CSc1nc(N)c2c(C)c(C)sc2n1	Cycloheximide cs 19 (no result: Pf growth 96h)
CC(CN1CCCC1)OC(=O)c1cccc(F)c1 (centres undefined)	Pf growth 96h inconclusive
C/C(=N\N1CCCCC1)c1c(O)[nH]c(=O)[nH]c1=O	Cycloheximide cs 18, Pf growth 96h inconclusive
O=C(OC(C(=O)NCc1ccco1)C(OC(=O)c1ccccc1)C(=O)NCc1ccco1)c1ccccc1 (centres undefined)	Shiga inhibitor 66.1, Cycloheximide cs 16.6
C/C(=N\NC(=O)c1ccccc1)c1ccc(N2CCOCC2)cc1	Shiga inhibitor 53.8, Cycloheximide cs 57.5 (no result: Pf growth 48h)
COc1cccc(C(=O)Nc2nc(-c3ccc(S(=O)(=O)N4CCOCC4)cc3)cs2)c1	Pf growth 48h 12µM, HCMV antiviral -88
O=[N+]([O-])c1ccc(C[n+]2ccccc2)cc1	Pf growth 48h inconclusive, Pf growth 96h inconclusive (no result: Shiga inhibitor, Cycloheximide cs)
CN1CCc2nc(NC(=O)COc3ccc4ccccc4c3)sc2C1	Pf growth 48h inconclusive, HCMV antiviral -82
CC(C)c1nnc(NC(=O)c2nc(S(=O)(=O)Cc3ccc(F)cc3)ncc2Cl)s1	Shiga inhibitor 98.2, Cycloheximide cs 59.3, HCMV antiviral -101.9
N#Cc1c(-c2cccs2)nc(SCc2ccc(Cl)cc2)[nH]c1=O	Pf growth 96h inconclusive
Clc1ccc(OCCn2c(-c3ccco3)nc3ccccc32)cc1	Pf growth 96h 11.7µM, HCMV antiviral -74.6 (no result: Pf growth 48h)
CC1CCCCC1NC(=O)c1cc(Cl)nc2ccccc12 (centres undefined)	none (no result: Shiga inhibitor, Cycloheximide cs, Pf growth 48h, Pf growth 96h)
Cc1cccc(N2C(S)=C(C#N)C(=O)NC2c2ccco2)c1 (centres undefined)	HCMV antiviral -68
CC1=C(C(=O)Nc2cccc(C(F)(F)F)c2)C2(CCCCCC2)OC1=O	none (no result: Shiga inhibitor, Cycloheximide cs, Pf growth 48h, Pf growth 96h)
